Data on 45 compounds can be found in PubChem BioAssay AID2685 (National Center for Advancing Translational Sciences (NCATS), 2010).

SMILES strings stand for the structures. Hit rate of the full screen: of about 320,000 compounds, about 2,100 (0.66%) were called active. Another 53% or so got no clear call; they are omitted. The call rests on the fitted dose curve; in most records, active means well fitted inhibition curve with a large enough effect in the signal ratio, with a control signal flat (not every such curve was filed as active); inconclusive means small, poorly fitted or top-dose-only effect, or effect the other way, or a change in a side signal; inactive means flat fitted curve, though single readings scatter; the % refers to the signal ratio. For the sample, actives were picked, then their nearest neighbours and some compounds at random.
Potency means the concentration at half of the fitted maximal effect.

The nature of this experiment: qHTS Assay for Lipid Storage Modulators in Drosophila S3 Cells.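 On cell number change: cells counted by Cell Tracker Red CMTPX staining in the red channel.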 On lipid storage change, negative = inhibition: on the % scale 0 is the no-effect control and ±100 the full control effect. The note with it: BODIPY lipid droplet fluorescence, 18-24 h, cells fed with added oleic acid; cell number change: measured here: cell count max response; series mostly up to 46.1 µM; lipid storage change, negative = inhibition: at the top concentration. The essentials:
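Laser-scanning cytometry quantifies lipid droplet accumulation (500–530 nm total intensity; droplet/cell object ratio) in oleic acid-fed (400 uM added) Drosophila S3 cells treated with a concentration series. 20 uM Triacsin C defined 100% inhibition.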
Turning to `Cc1ccc(OCCn2cc(Br)c(=O)[nH]c2=O)cc1`, the compound was classed as inactive and the cell number change worked out at -2.4%.
Consider `CC(=O)c1ccc(OCC(=O)Nc2ccccc2N2CCCC2)cc1`, for which the “lipid storage change, negative = inhibition” value was -11.1% (inactive) and the cell number change is -18%.
The like results for `COc1ccc(Cn2c(CCC(=O)N3CCN(c4ccccn4)CC3)nc3ncccc3c2=O)cc1` were, in that order, 7.18% (inactive) and -8.69%.
Consider `CCN1CCN(Cc2ccc(NC(=O)c3ccc(C)c(NC(=O)c4c[nH]c5cc(C(F)(F)F)ccc5c4=O)c3)cc2C(F)(F)F)CC1`, for which the Potency is 10.3 µM (active) and the cell number change came to -28.9%.
As for `O=C(CSc1nc2ccccc2c(=O)[nH]1)Nc1ccc(S(=O)(=O)N2CCCC2)cc1`, the “lipid storage change, negative = inhibition” value is 27.6% (inactive) and the cell number change is -0.593%.
In the case of `Cc1ccc(Nc2ccccc2)nn1`, the compound was classed as inactive and the cell number change was 17%.
In the case of `O=C(NCC1CC1)c1onc(CSc2ccc(F)cc2)c1C(=O)NCC1CC1`, the “lipid storage change, negative = inhibition” value was -7.02% (inactive) and the cell number change is 10.6%.
The matching figures for `CCOc1ccc(NC(=NCc2ccc3c(c2)OCO3)SC2CC(=O)N(c3ccc(OCC)cc3)C2=O)cc1` (centres undefined): -5.4% (inactive) and 1.82%.
Consider `COc1ccc(C(=O)NCCCc2ccccc2)cc1OC`, for which the “lipid storage change, negative = inhibition” value is 2.62% (inactive) and the cell number change was -16.4%.
As to `CN(Cc1c(F)cccc1Cl)S(=O)(=O)c1cccs1`, the Potency was 5.8 µM (active) and the cell number change was -15.8%.
The matching figures for `c1cnc(N2CCN(c3ccc4ccccc4n3)CC2)nc1`: 0.651 µM (active) and 23.8%.
For `COC(=O)CCN(C(=O)c1cccc(OC(C)=O)c1)c1ccccn1`, the Potency was 25.9 µM (active) and the cell number change was -22.7%.
Consider `COc1ccccc1NS(=O)(=O)c1cccc(C(=O)NNC(=O)C(NC(N)=O)C(C)C)c1` (centres undefined), for which the “lipid storage change, negative = inhibition” value was -8.45% (inactive) and the cell number change was -2.91%.
For `COc1ccc(C(=O)N2CCCC(CCC(=O)N3CCN(c4ccccn4)CC3)C2)cc1` (centres undefined), the Potency was 8.2 µM (active) and the cell number change was -15.8%.
With `CCC(C)(C)NC(=O)C(c1ccc(O)cc1)N(CCOC)C(=O)CCC(=O)Nc1nccs1` (centres undefined), the call was inactive and the cell number change worked out at -13.3%.
For `Cc1ccc(CNC(=O)CCNS(=O)(=O)c2ccc(C)cc2)cc1`, the “lipid storage change, negative = inhibition” value is 0.234% (inactive) and the cell number change is -14.3%.
As for `CN1CCN(C(=O)C(=O)c2cn(CC(=O)N3CCCC3)c3ccccc23)CC1`, the “lipid storage change, negative = inhibition” value was -2.97% (inactive) and the cell number change is -8.67%.
The matching figures for `CS(=O)(=O)N1CCN(c2ccc(C(=O)N3CCOCC3)cc2[N+](=O)[O-])CC1`: 0.674% (inactive) and 10.2%.
The matching figures for `COc1ccc(S(=O)(=O)N(C)c2ccc(C(=O)N3CCC(C(N)=O)CC3)cc2)cc1`: 1.68% (inactive) and -14.8%.
For `O=C(COc1ccccc1[N+](=O)[O-])N/N=C/C=C/c1ccco1`, the “lipid storage change, negative = inhibition” value was -22.2% (inactive) and the cell number change is -6.08%.
For the compound `CCCCn1c(-c2cccc(C)c2)nc2cc3[nH]c(=O)c(C(C)C)nc3cc21`, the “lipid storage change, negative = inhibition” value is -14.5% (inactive) and the cell number change is -25.6%.
The matching figures for `Oc1ccc(C[C@@H]2CNCCN2CCc2cccc3ccccc23)cc1`: 9.05% (inactive) and -30.1%.
For the compound `C=CCn1c(C)c(C(C)=O)c(N2CCOCC2)nc1=S`, the Potency was 23.1 µM (active) and the cell number change was -4.96%.
As for `COc1ccc2[nH]cc(CCNC(=O)Cc3ccc(F)cc3)c2c1`, the compound was called inactive.
Consider `Cc1ccc(C(=O)NC2CCCCC2)cc1`, for which the “lipid storage change, negative = inhibition” value was 19.6% (inactive) and the cell number change came out at -6.85%.
With `CS(=O)(=NS(=O)(=O)c1ccc(Cl)cc1)c1ccccc1` (centres undefined), the “lipid storage change, negative = inhibition” value was 4.24% (inactive) and the cell number change came to 5.26%.
Consider `O=C(CN1C(=O)CCS(=O)(=O)c2ccccc21)Nc1ccc2c(c1)OCCO2`, for which the “lipid storage change, negative = inhibition” value was 4.62% (inactive) and the cell number change is -1.7%.
The like results for `COC(=O)c1ccc(CN2CCC(CO)(Cc3cccc(OC)c3)CC2)cc1` were, in that order, 12.4% (inactive) and 1.63%.
Take `CCN1C(=O)[C@@H]2C(C(=O)c3cnccn3)=NN[C@@H]2C1=O`: the “lipid storage change, negative = inhibition” value is 1.67% (inactive) and the cell number change is 10.4%.
The matching figures for `Cc1ccc(NC(=O)CC(NC(=O)c2ccccc2Cl)c2ccccc2)nc1` (centres undefined): -13.8% (inactive) and 12.3%.
For the compound `Cc1onc(-c2c(F)cccc2Cl)c1C(=O)ONC(=O)c1ccccc1`, the “lipid storage change, negative = inhibition” value is -0.558% (inactive) and the cell number change amounted to 10.6%.
The matching figures for `COC(CNC(=O)c1ccc(CS(=O)(=O)c2ccc(C)cc2)o1)OC`: 5.22% (inactive) and 23.5%.
The like results for `Cc1cccc(C)c1NC(=O)CN(C)C(=O)c1cccc(S(=O)(=O)N2CCN(C)CC2)c1` were, in that order, -25% [at 0.0737 µM] (inactive) and 10.4%.
Consider `COc1cc(/C=C2\SC(=S)N(CC(=O)O)C2=O)ccc1OS(=O)(=O)c1ccc(C)cc1`, for which the compound was classed as inactive and the cell number change worked out at -2.94%.
For the compound `Cc1nnc(SCC(=O)N(C)c2c(N)n(Cc3ccccc3)c(=O)[nH]c2=O)n1Cc1ccccc1`, the “lipid storage change, negative = inhibition” value is -5.33% (inactive) and the cell number change was 4.04%.
For the compound `O=C(/C=C/N1CCN(Cc2ccccc2)CC1)C(F)(F)F`, the cell number change was 4.65% and the lipid storage change, negative = inhibition is -0.119% [at 9.22 µM] (inactive).
The matching figures for `O=C(Nc1ccc(Cl)cc1)NN1CC(=O)N(c2cccc(C(F)(F)F)c2)CC1=O`: -8.1% and -5.06% (inactive).
On to `O=C(CCN1CCCC1)Nc1cccc(Br)c1`, for which the “lipid storage change, negative = inhibition” value is 8.6% (inactive) and the cell number change was -0.144%.
As to `CCC(C)NC(=O)CSc1c2c(nc3ccccc13)CCCC2` (centres undefined), the “lipid storage change, negative = inhibition” value is -0.588% (inactive) and the cell number change was found to be -7.84%.
The matching figures for `Cn1c(=O)c2c(nc(SCC(=O)N3CCCCCC3)n2C)n(C)c1=O`: 2.93% (inactive) and 8.11%.
`Fc1ccc(-c2cc(C(F)(F)F)nc(NCc3cccs3)n2)cc1`: the outcome was inactive and the cell number change came to 10.1%.
Regarding `O=C(c1ccc(NC(=O)C2(c3ccccc3)CCOCC2)cc1)N1CCOCC1`, the Potency is 23.1 µM (active) and the cell number change was -1.58%.
Take `NNC(=O)c1cc(C2CC2)nc2ccc(Br)cc12`: the call was inactive and the cell number change is -5.67%.
Turning to `COC(=O)c1c(NC(=O)CCl)sc(C(=O)N2CCOCC2)c1C`, the Potency was 0.651 µM (active) and the cell number change was -18.1%.
For the compound `COCCCn1c(=O)c2sccc2n2c(CCCC(=O)NCc3ccccc3)nnc12`, the outcome was inactive and the cell number change was 12.6%.
